Compound activity from PubChem BioAssay.
Shown are actives, neighbours in structure and some others; about 18% of the full set was active somewhere.
RORgamma inh: qHTS for inhibitors of ROR gamma transcriptional activity; Nuclear receptor ROR-gamma (Mus musculus), P51450; Drosophila S2 Gal4-RORgamma UAS-luciferase reporter, 20 h; Potency, µM (doses to about 53.6 µM), inactives show at the top dose activity change, negative = inhibition, hits mostly inhibitors; 310,000 tested, 5.4% active; note: potency is the fitted concentration of half-maximal effect; nearly all actives have a fitted effect of over 60% in size
Target sequence (P51450 whole entry, looked up, the tested form may be a part): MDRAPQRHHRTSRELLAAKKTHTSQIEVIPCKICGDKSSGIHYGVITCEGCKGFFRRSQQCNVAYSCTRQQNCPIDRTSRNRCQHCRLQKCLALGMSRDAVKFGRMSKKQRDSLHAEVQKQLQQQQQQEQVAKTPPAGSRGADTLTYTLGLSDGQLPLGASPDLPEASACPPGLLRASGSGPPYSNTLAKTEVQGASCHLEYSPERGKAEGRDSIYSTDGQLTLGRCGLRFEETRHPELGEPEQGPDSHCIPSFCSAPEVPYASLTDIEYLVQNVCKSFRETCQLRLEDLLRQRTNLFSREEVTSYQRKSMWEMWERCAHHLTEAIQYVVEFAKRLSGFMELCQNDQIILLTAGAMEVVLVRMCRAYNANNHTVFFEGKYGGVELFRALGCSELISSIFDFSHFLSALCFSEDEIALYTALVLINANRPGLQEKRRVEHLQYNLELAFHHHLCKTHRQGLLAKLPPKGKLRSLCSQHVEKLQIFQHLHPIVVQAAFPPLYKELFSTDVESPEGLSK
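Drosophila Schneider cells stably carrying a metallothionein-driven Gal4 DBD–ROR gamma fusion and a UAS-Photinus luciferase reporter were exposed to compound for 1 hr, then induced with copper sulfate (700 uM final) for 20 hr at ambient temperature before luminescence reading.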
DT40 TDP1 CPT: qHTS for Inhibitors of human tyrosyl-DNA phosphodiesterase 1 (TDP1): qHTS in cells in presence of CPT | chicken DT40 Tdp1-/-;hTDP1 cells + 20 nM CPT, ATP luminescence, 48 h | Potency, µM (titrated, usually from 46.2 µM), without a hit: at the highest dose activity change, negative = growth inhibition, usual class: inhibitors | 420,000 tested, 12% active | AID 686979, 2013; note: potency is the fitted concentration of half-maximal effect; nearly all actives have a fitted effect of over 55% in size
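Cell growth measured by CellTiter-Glo luminescence after a minimum 48 h, 37 C compound exposure with 20 nM CPT in Tdp1-knockout DT40 cells stably expressing hTDP1, seeded 400/well; qHTS titration format.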
IL1B secr inh: qHTS for Inhibitors of Inflammasome Signaling: IL-1-beta AlphaLISA Primary Screen; THP-1 LPS/ATP IL-1B secretion, AlphaLISA, 16 h; hits give low values; activity change, % at 57.5 µM; 360,000 tested, 4.7% active; AID 743279, 2014; in the data active = activity change below about -50%; inconclusive = mostly about -30% to -49%
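Secreted IL-1B measured by AlphaLISA bead assay after 16 h compound exposure of THP-1 cells; compounds (final up to 57.5 uM) added 1 h before LPS (250 ng/mL) and ATP (1.25 mM) stimulation; lower signal means less secretion.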
LDHA inh: qHTS assay for inhibitors of human lactate dehydrogenase; 480,000 tested, 0.15% active; activity change, % (values are at about 110 or 230 µM); purified LDHA, NADH/diaphorase-resazurin fluorescence; hits give low values; L-lactate dehydrogenase A chain (Homo sapiens), P00338; in the data active = activity change below about -30%; inconclusive = mostly about -25% to -30%;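 note: plate controls were DMSO wells for no effect and wells without enzyme for full effect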
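LDH5 2 nM; NADH 0.06 mM, pyruvate 0.2 mM; 200 mM Tris pH 7.4, EDTA, Tween-20; 5 min RT. Detection: diaphorase 0.133 mg/mL + resazurin 37 µM, fluorescence ex540/em590 at 0 and 20 min; normalized to enzyme-free and DMSO wells.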
Gal4-VP16 FLuc: VP16 counterscreen qHTS for inhibitors of ROR gamma transcriptional activity | AID 2546, 2010 | Drosophila S2 Gal4-VP16 UAS-luciferase, luminescence, 20 h | Potency, µM (series often up to 53.6 µM), inactives show top-dose activity, negative = inhibition, actives largely listed as inhibitors | 310,000 tested, 3.5% active;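 note: Gal4-VP16 expression switched on by copper sulfate through the metallothionein promoter; potency is the fitted concentration of half-maximal effect; nearly all actives have a fitted effect of over 50% in size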
DT40 TDP1 no CPT: qHTS for Inhibitors of human tyrosyl-DNA phosphodiesterase 1 (TDP1): qHTS in cells in absence of CPT; DT40 Tdp1-/- hTDP1 cells, no CPT, ATP luminescence, 48 h; Potency, µM (titrated, usually from 46.2 µM), inactives show at the highest dose activity change, negative = growth inhibition, usual class: inhibitors; 420,000 tested, 15% active; AID 686978, 2013; note: potency is the fitted concentration of half-maximal effect; nearly all actives have a fitted effect of over 55% in size
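No-CPT arm: Tdp1-/-;hTDP1 DT40 cells (400/well) plus compounds, incubated ≥48 hr at 37 °C. Readout CellTiter-Glo luminescence.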
* marks the source's active call; other numbers are inactive results; ? = inconclusive; · = no result given; [ ] = dose if it differs, or a comment. Unless noted, calls come from the whole dose curve; as a rule, active = well fitted curve in the direction sought with a large enough effect; inconclusive = small, poorly fitted or top-dose-only effect, or another doubt; inactive = no such curve, though single readings can be large; an effect the other way counts as inactive or inconclusive. Unless noted, % is set by controls: 0 for no effect and ±100 for the full control effect.

SMILES	RORgamma inh	DT40 TDP1 CPT	IL1B secr inh	LDHA inh	Gal4-VP16 FLuc	DT40 TDP1 no CPT
COc1ccc(N(CC(=O)N2CCN(c3ccccc3)CC2)S(=O)(=O)c2ccccc2)cc1	·	16µM*	-6	-5	·	18µM*
COc1ccc(NS(=O)(=O)c2ccc(N3CCOCC3)c(NC(=O)c3ccc(F)cc3)c2)cc1	16%[10 µM]	8.2µM*	-12	1	-8%	13µM*
Cc1cc(C)cc(NC(=O)Cn2c(-c3cncs3)nc3ccccc32)c1	·	?	·	-6	·	21µM*
O=C(Nc1cccc(Cl)c1)C1Sc2nnc(-c3ccccc3)n2NC12CCCCC2 (stereo not drawn)	·	·	·	14	·	·
Cc1nc2ccc(C(=O)Nc3ccc4nc[nH]c4c3)cc2[nH]1	-25%	21%	13	0	2%	-1%
COc1cc(C(=O)N/N=C(\c2ccccc2)c2ccccn2)cc(OC)c1OC	1.3µM*	2.6µM*	49	-1	1.3µM*	2.6µM*
COc1cccc(/C=c2\s/c(=C\C(=O)C(C)(C)C)[nH]c2=O)c1	10µM*	?	12	-3	?	?
CCc1cc(-c2n[nH]c(C)c2-c2nc3ccccc3s2)c(O)cc1OCC(=O)NN	25%	1%	12	-5	-4%	4%
CC1CCN(c2ccc(-c3cccc(NC(=O)C(F)(F)F)c3)nn2)CC1	?	?	?	-6	2.8µM*	?
O=C(CC(SCCO)c1ccc2c(c1)OCO2)c1ccco1 (stereo not drawn)	?	21µM*	-56*	-3	?	18µM*
CC1=C(/C=C/C(C)=C/C=C/C(C)=C/C=C/C=C(C)/C=C/C=C(C)/C=C/C2=C(C)C[C@@H](O)CC2(C)C)C(C)(C)C[C@H](O)C1	·	15µM*	·	·	·	15µM*
O=C(O)CCNS(=O)(=O)c1ccc(F)cc1	·	·	·	5	·	·
CC(SCCCn1c(=O)c2c(ncn2C)n(C)c1=O)c1ccccc1Cl (stereo not drawn)	·	·	·	0	·	·
Cn1nc(C(=O)Nc2ncc(Cc3cccc(C(F)(F)F)c3)s2)c2ccccc2c1=O	·	·	·	1	·	·
C=CCNC(=S)N1CCC(C(=O)c2ccc(OC)cc2)CC1	-26%	?	16	-7	2%	?
CC(C)OC(=O)c1cccc(C(=O)Nc2cccc(NC(=O)c3cccc(C(=O)OC(C)C)n3)n2)n1	5%	?	57	-1	2%	2.1µM*
Cc1ccc(S(=O)(=O)N2CCN(C(=O)CN3CCOCC3)C2c2ccccc2)cc1 (stereo not drawn)	-10%	?	-2	-3	-13%	16µM*
Cc1nc(N)nc(N)c1/C=C/C(C)(C)c1ccc(Cl)cc1	?	?	-106*	-14	?	0.033µM*
c1ccc(-c2csc3ncnc(N4CCN(Cc5ccc6c(c5)OCO6)CC4)c23)cc1	9%	16µM*	10	-3	-2%	7.3µM*
COc1cc(OC)cc(C(=O)NCC(=O)OCc2cc(=O)oc3cc(OC)ccc23)c1	15%	11%	13	-9	-4%	15%
O=C(NCCN1CCCC1)c1nn(Cc2ccccc2)c(=O)c2ccccc12	·	·	·	0	·	·
N#C/C(=C(/O)COC(=O)CCC1CCCCC1)c1nc2ccccc2[nH]1	11µM*	5.2µM*	-85*	-3	10µM*	4.1µM*
O=C(c1cccn2c(=O)c3ccccc3nc12)N1CCN(Cc2ccc3c(c2)OCO3)CC1	-18%	-24%	-11	-1	5%	?
COc1ccc(OC)c(NC(=O)C2CCCC2)c1	-13%	9%	-13	-3	1%	-1%
COc1cc(/C=C/C(=O)c2cc3ccccc3oc2=O)cc(OC)c1OC	·	·	·	-2	·	·
SMILES	RORgamma inh	DT40 TDP1 CPT	IL1B secr inh	LDHA inh	Gal4-VP16 FLuc	DT40 TDP1 no CPT
CC(C)(C)OC(=O)N(Cc1ccccc1)Cc1ccccc1OCc1ccc(NC(=O)C2CCC2)cc1	·	18µM*	-68*	5	·	?
COCCN1C(=O)c2n[nH]c(-c3ccco3)c2C1c1ccccc1OC (stereo not drawn)	·	·	·	1	·	·
Cc1ccc(N2C=Nc3ccc(C)c4nc(C)cc2c34)cc1	-17%	?	-52*	-3	15%	?
N#Cc1c(N2CCN(C(=O)C(=O)N3CCOCC3)CC2)nc(-c2ccccc2)c2c1CCCC2	·	·	·	-8	·	·
CSc1ccc(CNC(=O)c2cc3cc(S(=O)(=O)N4CCCCC4)ccc3n2C)cc1	·	-20%	·	1	·	?
C=CCOC(=O)C1=C(C)NC(C)=C(C(=O)OCC=C)C1c1ccc(C)o1	?	?	-77*	3	?	?
Cc1ccccc1C(=O)NC(=S)Nc1ccccc1C(F)(F)F	0.79µM*	-27%	-3	-1	?	?
CC1(C)C(=O)OC(c2cc(Br)ccc2O)C(C)(C)C1=O (stereo not drawn)	16%	?	-15	-5	-15%	21µM*
S=c1nc(C2COc3ccccc3O2)[nH][nH]1 (stereo not drawn)	13µM*	-4%	-1	0	17%	-17%
CCc1ccc(C(=O)C(C)OC(=O)c2ccc3c(c2)CCCC3)cc1 (stereo not drawn)	·	·	·	1	·	·
COc1ccc(OCC(O)Cn2c(NCCO)nc3c2c(=O)n(C)c(=O)n3C)cc1 (stereo not drawn)	·	9.2µM*	·	0	·	10µM*
COCCNc1nc(-c2cc(C)n(CCc3ccc(OC)cc3)c2C)cs1	-8%	16µM*	-16	2	0%	18µM*
CCCCNC(=O)c1ccc2c(c1)N(C)C(=O)c1ccccc1S2	9%	?	-1	2	2%	?
CCOC(=O)CCNC(=O)NCCC1CCN(C(=O)Nc2cccc(Cl)c2)CC1	·	·	·	-3	·	·
O=C(/C=C/c1ccc(C(F)(F)F)cc1)N1CCN(Cc2ccccc2)CC1	·	·	·	3	·	·
O=C(NCc1ccc2c(c1)OCO2)c1ccco1	-14%	-6%	20	0	-7%	19%
COc1ccc(OC)c(-c2cc(C(=O)NCc3cccs3)no2)c1	42%	21µM*	-14	7	-10%	?
O=C(NCCSCc1ccsc1)C1CC1	·	·	·	7	·	·
